# Source: PubChem BioAssay (several laboratories)
# CSC inhib: cancer stem cell viability inhibitors, primary screen, luminescence. hit rate 1.1% among 300,000. inhibition, % at 7.5 µM. cancer stem cell-like cells viability; in the data active = inhibition above about 75%; inconclusive = no clear call, values can overlap the other calls; tested in HMLE shEcad cells
# MPTP inh: mitochondrial permeability transition pore inhibitors, primary screen, biochemical, isolated mouse mitochondria, absorbance | hit rate 1.4% among 360,000 | Ca2+ swelling absorbance, 30 min | inhibition, % at 10 µM;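 active = inhibition of 50% or more, scaled per plate between neutral and stimulator controls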;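 also: 0% = DMSO wells given calcium and 100% = 1 mM EGTA wells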
# Calb FLC: C. albicans growth inhibition with fluconazole, primary screen, CaCi-2 strain, Alamar Blue fluorescence; hit rate 0.57% among 300,000; growth inhibition, % (concentration not given with the values); C. albicans CaCi-2 (fluconazole-resistant clinical isolate) + fluconazole, 48 h; AID 1979, 2009;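 active = growth inhibition above about 58% in most replicates, limit read from the data, passing the limit was not always enough; inconclusive = exactly half the replicates above a set limit; inactive = most replicates below a set limit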;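 also: all wells also contain fluconazole at 8 µg/ml as a sub-toxic cotreatment; 0% = median of DMSO wells and 100% = median of geldanamycin control wells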
# Beta cell apopt: inhibitors of cytokine-induced beta cell apoptosis, primary screen, luminescence. INS-1E cytokine-induced death, ATP luminescence, 48 h; percent of positive-control rescue, neutral wells zero. protection from apoptosis, % (concentration not given with the values). hit rate 0.8% among 300,000;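 active = Every replicate reaches about 75%, or at least half do and their mean reaches it too, limit read from the data; inconclusive = At least half of replicates reach the limit but their mean does not; inactive = Under half of replicates reach the limit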;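 also: 0% = cytokine-treated negative control wells and 100% = positive control rescue; higher means more ATP so stronger rescue from cytokine killing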
# Mdm2 MdmX PPI: inhibitors of human Mdm2-MdmX association, primary screen, cell-based, luminescence, split luciferase, SaOS-2, uHTS; Protein Mdm4 (Homo sapiens) + E3 ubiquitin-protein ligase Mdm2 (Homo sapiens), …; SaOS-2 split-luciferase Mdm2/MdmX complementation; inhibition, % at 8 µM; hit rate 3% among 330,000; AID 485346, 2010;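 active = inhibition of at least 50% at 8 µM in the primary screen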
# Target sequence (O15151 whole entry, looked up): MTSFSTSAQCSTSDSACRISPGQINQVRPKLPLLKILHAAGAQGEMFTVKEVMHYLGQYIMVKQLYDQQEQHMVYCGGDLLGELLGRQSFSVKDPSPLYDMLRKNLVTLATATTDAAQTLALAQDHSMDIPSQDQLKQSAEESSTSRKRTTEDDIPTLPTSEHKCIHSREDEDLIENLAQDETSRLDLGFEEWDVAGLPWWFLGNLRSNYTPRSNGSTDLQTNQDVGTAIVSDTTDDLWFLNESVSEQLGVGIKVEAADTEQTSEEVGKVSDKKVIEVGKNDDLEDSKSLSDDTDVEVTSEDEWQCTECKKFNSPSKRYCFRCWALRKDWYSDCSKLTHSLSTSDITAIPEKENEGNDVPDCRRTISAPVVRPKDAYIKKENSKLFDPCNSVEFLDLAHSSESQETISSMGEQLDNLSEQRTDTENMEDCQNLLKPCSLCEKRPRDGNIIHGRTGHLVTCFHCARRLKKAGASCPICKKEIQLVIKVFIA
# Target sequence (Q00987 whole entry, looked up): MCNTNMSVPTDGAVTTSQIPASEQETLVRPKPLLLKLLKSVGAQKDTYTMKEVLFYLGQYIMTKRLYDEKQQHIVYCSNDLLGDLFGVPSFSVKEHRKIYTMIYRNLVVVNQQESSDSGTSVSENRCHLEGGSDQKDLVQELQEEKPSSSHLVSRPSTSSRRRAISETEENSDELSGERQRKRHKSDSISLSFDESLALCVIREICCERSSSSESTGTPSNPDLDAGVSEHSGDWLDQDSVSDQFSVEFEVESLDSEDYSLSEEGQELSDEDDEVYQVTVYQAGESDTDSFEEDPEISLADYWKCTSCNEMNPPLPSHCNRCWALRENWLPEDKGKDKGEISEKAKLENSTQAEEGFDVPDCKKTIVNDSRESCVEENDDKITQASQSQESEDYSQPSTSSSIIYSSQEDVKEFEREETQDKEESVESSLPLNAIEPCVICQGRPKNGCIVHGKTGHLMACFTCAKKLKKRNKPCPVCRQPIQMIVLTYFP
# Mdm2 MdmX conf: Mdm2-MdmX complex disruptors, retested hits, confirmation, luminescence, single concentration. hit rate 55% among 10,000. inhibition, % at 8 µM. shares compounds with Mdm2 MdmX PPI. Mdm2-MdmX binding, luminescent assay; in the data active = inhibition above about 40%
# Full FLuc ctr: full-length luciferase signal inhibition, confirmation, counter-screen for Mdm2/MdmX interaction inhibitor project, cell-based, single concentration, SaOS-2. shares compounds with Mdm2 MdmX PPI. SaOS-2 full-length luciferase counterscreen, luminescence. inhibition, % at 8 µM. hit rate 77% among 6,200;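 active = mean inhibition at 8 µM reaching about 37%, which flags the compound as non-specific, limit read from the data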;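 also: p53-null SaOS-2 cells with luciferase driven by a doxycycline-inducible promoter; compound on cells about two nights before reading with doxycycline added after day one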
# * hit, by the source's call; ? = inconclusive; / = not tested or not shown. Rows were chosen to be rich in hits. Some 4.8% of all compounds tested hit in one or more screens of this group.
SMILES,CSC inhib,MPTP inh,Calb FLC,Beta cell apopt,Mdm2 MdmX PPI,Mdm2 MdmX conf,Full FLuc ctr
Cn1c(CNC(=O)CNS(=O)(=O)c2ccc(F)cc2F)cc(=O)n(C)c1=O,-16,-1,/,0,15,/,/
O=C(C(=O)N1CCN(C(=O)c2ccco2)CC1)c1ccccc1,/,-1,/,/,/,/,/
Cc1cc(C)n(-c2nc(Nc3ccccc3C)nc(-n3nc(C)cc3C)n2)n1,10,/,51,/,67*,21,/
N/C(=N\OC(=O)c1ccc2ccccc2c1)c1ccccc1Cl,-7,-2,25,-6,100*,68*,77*
Cc1cc(NC(=O)c2ccc(C)s2)n(-c2nc3ccccc3[nH]2)n1,-2,4,2,27,23,/,/
COc1ccc(OC)c(C(=O)/C=C/c2cccnc2)c1,49,0,0,-10,68*,30,56*
COc1ccc(-c2ccc(OC)c([C@H]3[C@H]4C=CC[C@@H](C)[C@@H]4C(=O)N3Cc3ccccc3)c2)cc1OC,61,-1,1,16,58*,-10,/
Cc1ccc(-c2sc(-c3ccccc3)nc2CC(=O)Nc2ccccc2F)cc1,6,6,-3,141*,52*,9,/
O=C(CCl)Nc1cccc(S(=O)(=O)N2CCCCCC2)c1,19,2,-48,-9,98*,44*,24
O=C(Nc1ccc2nc3n(c(=O)c2c1)CCCC3)c1cc([N+](=O)[O-])ccc1F,-2,-1,2,28,100*,91*,52*
Cc1ccc(Cl)c2c1NC(=O)C2=O,/,0,/,-22,3,/,/
O=C(N/N=C/c1cc(Br)cc(Br)c1O)c1cccc(N2CCCC2=O)c1,11,0,?,2,58*,50*,26
O=C(NCC1CCCO1)c1c(O)c2cccc3c2n(c1=O)CCC3 (stereo unspecified),20,-5,-2,2,84*,58*,46*
COc1ccc(C(=O)NC2CCN(C(=O)Nc3ccccc3Cl)CC2)cc1,-8,-1,-5,-1,27,/,/
CSCC[C@H](N)C(=O)NCC1CCC(C(=O)Nc2ccc3c(c2)OCO3)CC1 (stereo partly specified),-4,0,-11,1,9,/,/
Cc1cccc(C(=O)Nc2nc(C)c(C(=O)Nc3ccc4c(c3)CCC4)s2)c1,/,1,-6,/,58*,43*,53*
COc1ccccc1C(=O)Nc1ccnn1C1CCN(Cc2ncc[nH]2)CC1,-4,0,2,-9,11,/,/
COc1cc(C(=O)OCc2cc(=O)oc3c(C)c(C)ccc23)ccc1OC(F)F,/,1,-5,7,60*,12,/
CCN1CCN(C(C(=O)NC2CCCCC2)c2cc3ccccc3o2)CC1 (stereo unspecified),/,-2,/,/,/,/,/
Cc1cc(C)n(S(=O)(=O)/C=C/c2ccccc2)n1,-14,1,-19,-11,73*,89*,52*
CCN(c1ccccc1)S(=O)(=O)c1cccc(C(=O)NCC(c2ccc(F)cc2)N2CCOCC2)c1 (stereo unspecified),/,-1,/,/,/,/,/
O=C1CN(C(=O)c2cccc(Br)c2)c2ccccc2N1,35,-3,8,1,53*,62*,52*
O=C1Nc2ccccc2N=C(c2ccccc2)C1N(C(=O)c1ccnc2ccccc12)c1ccccc1 (stereo unspecified),/,-1,/,/,/,/,/
Cc1cc(Br)cn2c(Cc3cccc(F)c3)c(-c3ccc(Cl)cc3)nc12,/,0,/,/,/,/,/
CC(C)C[C@H](NC(=O)c1nc[nH]c1C(=O)NCCCCCNC(=O)OC(C)(C)C)C(=O)OC(C)(C)C,3,0,-7,9,0,/,/
SMILES,CSC inhib,MPTP inh,Calb FLC,Beta cell apopt,Mdm2 MdmX PPI,Mdm2 MdmX conf,Full FLuc ctr
O=C(c1ccco1)N1CCN(C(=O)C2CCCc3c2[nH]c2ccc(Cl)cc32)CC1 (stereo unspecified),24,4,-1,7,86*,67*,28
COc1ccc(Cc2nnc(SCC(=O)Nc3ccc(N4CCOCC4)cc3)n2C)cc1,6,-2,22,3,-14,/,/
Cn1c(=O)c(C(=O)NNC(=O)c2ccc(Br)cc2)c(O)c2ccccc21,?,3,0,6,54*,30,/
NC(=S)NCc1cccnc1,-5,2,-8,3,-25,/,/
COc1ccccc1NC(=O)Cn1nnc(C(=O)NCc2cccs2)c1N,54,2,4,/,56*,64*,68*
O=C(COc1ccccc1[N+](=O)[O-])Nc1ccc(NC(=O)c2cc3ccccc3o2)cc1,-2,2,-3,-2,54*,31,71*
CCOC(=O)C1=CN(Cc2ccco2)S(=O)(=O)N(C)C1c1ccc(F)c(Cl)c1 (stereo unspecified),/,-3,/,/,4,/,/
O=C(c1ccc(Cl)cc1)C(CN1CCCC1)c1ccccc1 (stereo unspecified),35,1,2,61,71*,34,/
CC1Cc2ccccc2N1c1ncnc2nc[nH]c12 (stereo unspecified),-1,1,-4,2,53*,49*,75*
CCCCCCn1cc(CN2CC(N3CCCC3)CS2(=O)=O)nn1 (stereo unspecified),/,0,/,/,/,/,/
Cc1cc(C)c(C(O)c2ncc(-c3cccc(F)c3)[nH]2)c(C)c1 (stereo unspecified),/,2,/,/,/,/,/
Cn1c(=O)c(C(=O)NCC2CCCO2)c(O)c2ccccc21 (stereo unspecified),3,-1,29,-2,78*,45*,22
O=C(Nc1ccc2c(c1)C(=O)OC2)c1ccccc1Cl,10,0,7,1,-7,/,/
COc1ccc(NC(=O)Cc2c(SC)c3ccccc3n2Cc2ccccc2)cc1,-1,4,-3,23,69*,40,90*
